Results as given in PubChem BioAssay AID720565 (National Center for Advancing Translational Sciences (NCATS), 2013).
Several values for one entry are separate records, joined by “and”; a condition that tells them apart may be missing. Identical values can stand only once. Records with an inconclusive call do not appear. Activity calls are given as the source filed them. The call rests on the fitted dose curve; in most records, active means well fitted activation curve with a large enough effect; inconclusive means small, poorly fitted or top-dose-only effect; inactive means no such curve, though single readings can be large or run the other way.

Assay: qHTS for small molecules that induce genotoxicity in ELG1 expressing cells: Confirmatory Assay for Cherry-picked Compounds; further: nearly all actives have a fitted effect of over 35% in size
Outline: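 Activation readout: ONE-Glo luciferase signal from ELG1 reporter cells, 2,000 per well, after 16 hr compound incubation at 37 C. Increased ELG1-driven luminescence reflects genetic stress.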
Potency means the concentration at half of the fitted maximal effect.

## C(=C\c1nc2ccccc2s1)/c1ccc2c(c1)OCO2
  Potency: 0.141 µM (active)

## CN(C)c1ccc(N=Nc2ccc(/C=C/c3ccnc4ccccc34)cc2)cc1
  Potency: 4.45 µM (active)

## Cc1ccc(NC(=O)c2ccc(OC(=O)c3ccco3)cc2)cc1
  Potency: 11.5 µM (active) and 14.1 µM (active)

## Cc1ccnc(NC(=S)N2CCN(c3ccc(N)cc3)CC2)c1
  Potency: 14.1 µM (active)

## CSc1ccc(C(=O)c2[nH]c(=O)[nH]c2C)cc1
  Potency: 31.5 µM (active)

## Oc1ccc(CCc2ccccc2F)c2cccnc12
  Potency: 14.1 µM (active)

## Cc1ccc(NC(=O)c2ccc(OC(=O)c3cc4ccccc4o3)cc2)cc1
  Potency: 8.89 µM (active)

## CC(=O)c1cc(F)ccc1OCC(=O)Nc1ccc2c(c1)OCO2
  Potency: 6.28 µM (active)

## COc1cccc(/C=C/c2cnc3ccccc3n2)c1OC
  Potency: 0.397 µM (active)

## O=c1[nH]c(-c2ccc(-c3cccc(Cl)c3)o2)nc2ccccc12
  Potency: 1.12 µM (active) and 1.41 µM (active)

## COc1cccc(-c2cc(NCc3cccs3)ncn2)c1
  Potency: 3.97 µM (active)

## CC(=O)c1c(C)[nH]c(C(=O)Nc2cccc(S(=O)(=O)N3CCCC3)c2)c1C
  Potency: 15.8 µM (active)

## COc1ccc(OCC(=O)Nc2ccc(-c3nc4cc(C)c(C)cc4o3)cc2)cc1
  Potency: 813 nM (active) and 1.12 µM (active)

## CN(C)c1ccc(-c2cc3ccccc3c(=O)o2)cc1
  Potency: 0.445 µM (active)

## COc1cccc(/C=C/C(=O)OCC(=O)c2ccccc2)c1OC
  Potency: 3.53 µM (active)

## CC1CCC(NC(=O)CN2C(=O)NC(C)(C)C2=O)CC1 (configuration not stated)
  Potency: inactive

## O=C(NC1CCCC1)c1cc(-c2cccs2)on1
  Potency: 15.8 µM (active)

## Clc1ccc(-c2cnnc(-c3ccccn3)n2)cc1
  Potency: 14.1 µM (active)

## C=C1C(c2ccc(C)cc2)=CCc2cc(C)cc(C)c21
  Potency: 5 µM (active)

## O=C1/C(=C/c2ccc(O)c(O)c2)Oc2ccccc21
  Potency: 6.28 µM (active)

## O=c1cc(-c2ccccc2)oc2ccc(Br)cc12
  Potency: 11.2 µM (active)

## CS(=O)c1ccc(/C=C2\C=Cc3ccccc32)cc1 (configuration not stated)
  Potency: 1.26 µM (active)

## O=C(CSc1nc2ccccc2o1)Nc1ccccc1N1CCCCCC1
  Potency: inactive

## Cc1cc(C)cc(NC(=O)CCc2nc3sc4c(c3c(=O)[nH]2)CCCC4)c1
  Potency: inactive

## CCCCCn1ncc2c3sc(C)cc3n(C)c2c1=O
  Potency: 12.5 µM (active)

## COc1cccc(NC(=O)COC(=O)c2sccc2C)c1
  Potency: 11.2 µM (active)

## COc1ccc(-c2cc3cc4c(cc3cn2)OCO4)cc1
  Potency: 1.77 µM (active)

## O=C1CCCC(=NNC(=O)c2cc3ccccc3cc2O)C1
  Potency: 15.8 µM (active)

## Cc1cc(C(=O)COC(=O)c2ccc(F)cc2)c(C)n1C
  Potency: 2.23 µM (active)

## CCOC(=O)c1cc(-c2ccc([N+](=O)[O-])cc2)nc2c1c(=O)[nH]c(=O)n2Cc1ccccc1
  Potency: 11.2 µM (active)

## Nc1ccc(/C=C/c2ccc3cccnc3c2)cc1
  Potency: 0.5 µM (active)

## O=C(Cc1ccc(OCCCc2ccccc2)cc1)NO
  Potency: 15.8 µM (active)

## Oc1ccc(/C=C/c2c(F)cccc2F)c2cccnc12
  Potency: 9.96 µM (active)

## O=C(Nc1cc(Cl)ccc1Cl)c1ccc(OC(=O)c2ccco2)cc1
  Potency: inactive

## Cc1nc2cc(-c3ccccc3)nn2c(N)c1-c1ccccc1
  Potency: 0.629 µM (active)

## C(=C\c1ccc2ccccc2n1)/c1ccc2ccccc2n1
  Potency: 0.792 µM (active)

## CN(C)c1cccc(C(=O)NNC(=O)CN2C(=O)C3CC=CCC3C2=O)c1 (configuration not stated)
  Potency: 7.91 µM (active)
